Screens (PubChem BioAssay)
Six1-Eya2 blk = qHTS Assay for Inhibitors of the Six1/Eya2 Interaction. Homeobox protein SIX1 (Homo sapiens) + Protein phosphatase EYA2 (Homo sapiens), …. AlphaScreen GST-Six1/His-Eya2 binding, biochemical; active compounds read low. activity change, % (no concentration beside the values). 0.56% of 360,000 active; in the data active means activity change below about -65%; inconclusive means mostly about -30% to -63%
Target sequence (O00167 whole entry, looked up): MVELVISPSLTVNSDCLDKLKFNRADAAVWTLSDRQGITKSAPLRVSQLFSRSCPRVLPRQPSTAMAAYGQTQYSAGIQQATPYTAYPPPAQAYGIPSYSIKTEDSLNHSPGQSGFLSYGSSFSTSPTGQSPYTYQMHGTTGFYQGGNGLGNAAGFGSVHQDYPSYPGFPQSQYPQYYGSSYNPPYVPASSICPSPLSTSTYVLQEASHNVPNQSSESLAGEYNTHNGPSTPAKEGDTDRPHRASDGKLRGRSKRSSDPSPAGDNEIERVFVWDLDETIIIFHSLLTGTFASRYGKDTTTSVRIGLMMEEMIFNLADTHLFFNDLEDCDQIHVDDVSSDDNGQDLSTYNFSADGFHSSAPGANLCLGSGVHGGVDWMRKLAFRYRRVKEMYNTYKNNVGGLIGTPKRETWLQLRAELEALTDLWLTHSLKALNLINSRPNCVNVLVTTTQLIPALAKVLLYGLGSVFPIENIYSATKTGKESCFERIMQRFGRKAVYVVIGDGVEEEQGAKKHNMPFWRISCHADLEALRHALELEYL
Target sequence (Q15475 whole entry, looked up): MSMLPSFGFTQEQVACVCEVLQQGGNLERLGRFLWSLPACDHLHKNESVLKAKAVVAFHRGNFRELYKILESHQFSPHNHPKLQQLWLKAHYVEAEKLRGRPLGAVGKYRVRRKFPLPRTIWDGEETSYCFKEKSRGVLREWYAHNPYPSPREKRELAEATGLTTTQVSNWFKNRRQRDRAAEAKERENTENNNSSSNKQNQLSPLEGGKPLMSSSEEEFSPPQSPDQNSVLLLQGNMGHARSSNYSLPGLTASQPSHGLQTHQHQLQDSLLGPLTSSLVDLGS
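AlphaScreen with GST-Six1 and His-Eya2 (5X mix: 250 nM and 500 nM), glutathione donor and nickel acceptor beads; buffer 50 mM Tris pH 8.0, 300 mM NaCl, 1 mM TCEP; 1 h at 37 C in the dark.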
Gal4-VP16 FLuc = VP16 counterscreen qHTS for inhibitors of ROR gamma transcriptional activity | 3.5% of 310,000 active | Potency, µM (titrated, usually from 53.6 µM), inactives show top-dose activity, negative = inhibition, hits mostly inhibitors | Drosophila S2 Gal4-VP16 UAS-luciferase, luminescence, 20 h;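 further: Gal4-VP16 expression switched on by copper sulfate through the metallothionein promoter; potency means the concentration at half of the fitted maximal effect; nearly all actives have a fitted effect of over 50% in size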
PKM2 activator = qHTS Assay for Activators of Human Muscle isoform 2 Pyruvate Kinase; Potency, µM (top dose mostly 57.5 µM), for the others: at the top dose activation, most hits filed as activators; purified PKM2, Kinase-Glo ATP luminescence, activation; response scale: 0% is enzyme alone, no compound; Pyruvate kinase PKM (Homo sapiens), P14618; AID 1631, 2009; 0.34% of 260,000 active; further: potency means the concentration at half of the fitted maximal effect; nearly all actives have a fitted effect of over 55% in size
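hPK-M2, >95% pure; 0.1 mM ADP / 0.5 mM PEP final; imidazole pH7.2 buffer w/ 7 mM MgCl2, 50 mM KCl; 1 h RT; Kinase-Glo lum. Intermediate enzyme activity for dual inhibitor/activator qHTS.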
RORgamma inh = qHTS for inhibitors of ROR gamma transcriptional activity; Nuclear receptor ROR-gamma (Mus musculus), P51450; Drosophila S2 Gal4-RORgamma UAS-luciferase reporter, 20 h; Potency, µM (doses to about 53.6 µM), inactives show at the highest dose activity change, negative = inhibition, usual class: inhibitors; 5.4% of 310,000 active; AID 2551, 2010; further: potency means the concentration at half of the fitted maximal effect; nearly all actives have a fitted effect of over 60% in size
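Using a luciferase readout, inhibitors were identified by reduced reporter activity in Drosophila cells coexpressing a copper-inducible Gal4–ROR gamma fusion and UAS-driven Photinus luciferase, incubated 20 hr after 700 uM copper sulfate.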
CtBP-E1A blk = qHTS Assay for Inhibitors of the CtBP/E1A Interaction; 0.49% of 340,000 active; AlphaScreen GST-E1A/His-CtBP binding, 1536-well; active compounds read low; activity change, % (no concentration beside the values); in the data active means activity change below about -65%; inconclusive means mostly about -30% to -63%
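Protein mix (5X: 125 nM each GST-E1A, His-CtBP) was incubated with pinned compound 2 h at 37 deg C in dark, in 50 mM Tris pH 8.0 buffer with 300 mM NaCl. Glutathione donor and nickel acceptor beads followed; AlphaScreen signal read after 1 h.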
* marks the source's active call; other numbers are inactive results; u = inconclusive; x = no result given; [ ] = dose if it differs, or a comment. Shown are actives, neighbours in structure and some others; about 5.6% of the full set was active somewhere. Unless noted, the call rests on the fitted dose curve; in most records, active means well fitted curve in the direction sought with a large enough effect; inconclusive means small, poorly fitted or top-dose-only effect, or another doubt; inactive means no such curve, though single readings can be large; an effect the other way counts as inactive or inconclusive. On the % scale 0 is the no-effect control and ±100 the full control effect.

SMILES	Six1-Eya2 blk	Gal4-VP16 FLuc	PKM2 activator	RORgamma inh	CtBP-E1A blk
COc1ccc(-c2nc3ncccn3c2Nc2ccccc2)cc1	9	9%	17%	-13%	-10
CCOC(=O)c1c(NC(=S)NC(C)=O)sc(C)c1C	-10	11µM*	-7%	7.9µM*	-6
COc1ccc(-c2noc(CN(C(=O)c3ccc4c(c3)OCO4)C(C)C)n2)cc1	0	5%	0%	37%	-3
CCOc1ccc(NC(=S)NCCCc2ccccc2)cc1	-16	u	-5%	5µM*	0
COc1ccc(OC)c(C(=O)/C=C/c2ccccc2C(F)(F)F)c1	-8	u	-3%	13µM*	-17
CC(C)CCC1(C)NC(=O)N(CC(=O)c2ccc[nH]2)C1=O (stereo not drawn)	3	x	x	x	-1
Cc1cccnc1NC(=O)c1ccco1	5	x	x	x	14
CC1CCC2(CC1)C(Nc1cccc(Cl)c1)=NC(=S)N2CC#N (stereo not drawn)	-10	3.2µM*	-16%	3.5µM*	1
Cc1ccc(-n2c(C)cc(/C=N/NC(=O)CC3(C)OCCO3)c2C)c(C)c1	-5	6%	-24%	-11%	-5
Cc1ccc(/C=N/N=C2/NC(=O)C(CC(=O)Nc3ccccc3)S2)o1 (stereo not drawn)	0	-5%[10 µM]	-5%	11µM*	-9
O=C(/C=C/c1ccc([N+](=O)[O-])cc1)OCC(=O)N1CCCCCC1	-10	x	x	x	-72*
C/C(=N\NC(=O)c1ccc([N+](=O)[O-])c(C)c1)c1ccccc1Cl	-3	u	-1%	7.9µM*	-4
O=C1C=C(NCc2ccccc2)c2ccccc2C1=O	u	u	1%	16µM*	-29
CC(C)(C)c1ccc(C2(C)NC(=O)NC2=O)cc1 (stereo not drawn)	3	-2%	-3%	28%	5
CCc1ccc(OCC(=O)Nc2ccncc2)cc1	-3	3.5µM*	1%	39%[1.91 µM]	x
COc1ccc(NC(=O)COC(=O)CNS(=O)(=O)c2ccc(C)cc2)c(OC)c1	-30	-5%	1%	-10%	7
O=c1[nH]cnc2scc(-c3ccccc3)c12	29	6%	2%	28%	13
CCCCn1c(N)c(N(CCOC)C(=O)COC(=O)c2ccccc2NCCO)c(=O)[nH]c1=O	6	x	x	x	-19
CSCC[C@H](NC(=O)OC(C)(C)C)C(=O)N/N=C/c1cccc2cccnc12	u	16µM*	-3%	7.1µM*	-75*
Oc1c(-c2cc(-c3ccco3)[nH]n2)ccc2ccccc12	-26	14µM*	-4%	6.3µM*	-13
Cc1ccc(C(=O)/C=C/Nc2ccccc2C(N)=O)cc1	0	2.8µM*	-19%	0.5µM*	-1
CC(C)(C)c1ccc(C(=O)NNC(=O)c2cccc(Br)c2)cc1	3	u	2%	u	0
CCn1c(-c2ccc([N+](=O)[O-])cc2)n[nH]c1=S	-6	-24%	-1%	11µM*	-8
Cc1cc(C)c(C(O)c2ncc(-c3ccccc3Cl)[nH]2)c(C)c1 (stereo not drawn)	-7	x	x	x	-12
O=C(NCc1ccccn1)C1CN(S(=O)(=O)c2ccccc2)CCN1S(=O)(=O)c1ccccc1 (stereo not drawn)	-24	-7%	0%	11µM*	11
SMILES	Six1-Eya2 blk	Gal4-VP16 FLuc	PKM2 activator	RORgamma inh	CtBP-E1A blk
Cc1ccc(-c2n[nH]c(=S)n2/N=C/c2c(C)nn(-c3ccccc3)c2C)cc1	1	u	6%	6.3µM*	-17
O=C(O)c1cc(NC(=O)c2ccc3c(c2)C(=O)N(Cc2cccnc2)C3=O)cc(C(=O)O)c1	2	-11%	1%	0%	1
Cc1ccc(-n2[nH]c(C)c(/C=N/NC(=O)c3ccc(O)cc3O)c2=O)cc1	u	7.1µM*	x	2.5µM*	u
O=C(Nc1ccc([N+](=O)[O-])cc1)C(=O)Nc1cccc(C(=O)O)c1	-2	1µM*	-44%	0.35µM*	9
O=C(Cc1ccccc1)NCc1ccncc1	0	u	-15%	6.3µM*	5
COc1ccc(-n2c(-c3cnccn3)n[nH]c2=S)cc1	0	-10%	-8%	u	1
CN(C)S(=O)(=O)c1ccc(NC(=S)NC(=O)c2ccc(Br)o2)cc1	x	u	-1%	11µM*	x
O=C(Nc1ccccc1C(=O)N/N=C/c1ccc(F)cc1)c1ccccc1Br	-3	u	-12%	10µM*	-6
O=C(CSc1ncnc2sc3c(c12)CCCCC3)NCc1ccco1	-5	4%	15%	-1%	-6
O=Cc1cccc(Oc2ccc([N+](=O)[O-])cc2[N+](=O)[O-])c1	-8	3%	0%	14µM*	14
COc1ccc(-n2nnnc2C2(C)CCC(=O)N2Cc2ccccc2)cc1 (stereo not drawn)	4	x	x	x	1
Cc1cc([N+](=O)[O-])ccc1N=Nc1c(N)[nH]n(-c2ccccc2)c1=O	-15	-3%	-8%	18%	-2
CCCN(CC1CC1)C(=S)NC(=O)c1ccc(S(=O)(=O)N2CCOCC2)cc1	-5	0.89µM*	4%	0.35µM*	5
CCCCc1ccc(S(=O)(=O)NNC(=S)NCc2ccco2)cc1	-26	u	-1%	8.9µM*	-24
N#CC1=C(S)N(c2ccccc2)C(c2ccc(-c3cc(Cl)ccc3Cl)o2)NC1=O (stereo not drawn)	-2	u	-5%	13µM*	-4
CC(=O)N/N=C(\C)c1cccc(C(F)(F)F)c1	1	18%	-1%	-2%	12
Cc1ccc(-n2c(-c3nn(C)cc3Cl)n[nH]c2=S)cc1	2	-19%	-10%	u	3
Cc1nn(-c2ccccc2)cc1/C=N/O	3	-28%	-6%	u	-2
CCCCN(C)S(=O)(=O)c1ccc(C(=O)Nc2nnc(-c3ccco3)o2)cc1	-1	0.71µM*	1%	0.4µM*	-21
CC(=O)Nc1ccccc1OCC(=O)NCC(F)(F)F	2	2%	x	22%	x
CC1=Nc2cccc3cccc(c23)N1	-30	-20%	3%	13µM*	u
Cc1cc2c(c(=O)o1)C(c1cccs1)C(C#N)=C(N)O2 (stereo not drawn)	1	u	8%	14µM*	3
Cc1ccccc1S(=O)(=O)Oc1cccc2c(O)cccc12	0	u	0%	7.1µM*	4
CCOc1ccc2nc(SC3CC(=O)N(c4ccccc4)C3=O)sc2c1 (stereo not drawn)	-5	13µM*	-4%	10µM*	3
CS(=O)(=O)N1CCN(c2ccccc2NC(=S)NC(=O)c2ccccc2[N+](=O)[O-])CC1	-10	u	-2%	-42%	x
CC(C)CNC(=S)NC(=O)c1ccc([N+](=O)[O-])cc1	-12	14µM*	1%	4.5µM*	2
Cc1cccc(C(=O)NNC(=O)c2ccccc2Br)c1	4	u	0%	-1%	x
